Test results from paper PMC10668032, “Altered binding affinity of SIX1-Q177R correlates with enhanced WNT5A and WNT pathway effector expression in Wilms tumor”.
In all, about 33,000 sequences were measured (“e-score”: median about -0.053, highest 2% from about 0.38 on). The sample as a whole holds a higher share of the highest values than the screen did.

target: T1, SIX1 homeodomain (reference allele) (human, UniProt Q15475 108-198); assay: universal protein binding microarray; Universal all-10-mer PBM (8x60K, AMADID 030236), 300 nM GST-tagged protein, Alexa Fluor 488 anti-GST; buffer, salt, pH and temperature not stated (as in Berger); high values mean tight binding; settings: protein: ivt; tags: N-terminal GST; dsDNA, one strand shown
T1 sequence: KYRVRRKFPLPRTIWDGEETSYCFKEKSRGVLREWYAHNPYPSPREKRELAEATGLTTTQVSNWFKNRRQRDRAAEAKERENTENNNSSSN
In short: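 Binding of GST-tagged homeodomains is given as 8-mer E-scores from the Universal PBM Analysis Suite. The proteins were produced by in vitro transcription/translation, quantified by anti-GST western blot against a recombinant GST standard curve, and applied in duplicate at 300 nM final concentration to universal 'all 10-mer' protein binding microarrays (8×60K format).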

Sequence	binding signal [E-score]
ATACCTCC	0.403 ± 0.0208
GATATACC	0.4592 ± 0.00376
ATCTGAGA	0.292 ± 0.0452
CATCCTCC	0.153 ± 0.0426
AAGTGATC	0.391 ± 0.00486
GGTATCTA	0.426 ± 0.0126
CCTACACC	0.163 ± 0.0313
AACGATAG	0.175 ± 0.0167
CAGATACC	0.433 ± 0.00544
CGATACTA	0.424 ± 0.0171
ATCGCAAC	0.198 ± 0.0486
ATCTCCCA	0.238 ± 0.0314
GAGGGGTA	0.257 ± 0.0214
AGGTGTCG	0.399 ± 0.0161
AGGGTGTC	0.4355 ± 0.00243
ACAGATAC	0.341 ± 0.00624
TAAACCCA	0.161 ± 0.0201
ATACTAAC	0.243 ± 0.00453
TATCGTAA	0.296 ± 0.0233
ATCGTACC	0.217 ± 0.0516
GGGTGTAA	0.334 ± 0.00878
CTCATCTC	0.158 ± 0.0133
CAATACCA	0.375 ± 0.0246
GAGAGATA	0.323 ± 0.0528
AATACTTG	0.151 ± 0.0521

Sequence	binding signal [E-score]
CAGATATG	0.315 ± 0.0384
CTTTGATC	0.213 ± 0.0316
ATATCCTC	0.426 ± 0.02
ATCCAGCA	0.198 ± 0.0454
GAGATCCA	0.332 ± 0.0213
GATCCTCA	0.295 ± 0.0129
ATGTATCG	0.38 ± 0.0144
TATATCGA	0.387 ± 0.0436
CATCATAC	0.151 ± 0.0343
ACACCGTC	0.262 ± 0.00999
ATCGCTGG	0.23 ± 0.00422
CTATCGAG	0.157 ± 0.0365
ATCTACTC	0.297 ± 0.0368
AGATCAAA	0.188 ± 0.0637
GCGGATTA	0.318 ± 0.0316
AATATCGA	0.241 ± 0.0403
AGTCTGAT	0.19 ± 0.0144
CCGAAACC	0.185 ± 0.0211
CTGATATC	0.465 ± 0.0148
TAAGTATA	0.218 ± 0.0666
AAGGTATT	0.248 ± 0.0945
TACTCGGA	0.162 ± 0.0415
TATTGCGA	0.232 ± 0.0343
GATGAGAC	0.20672 ± 0.00017
CGTATCGC	0.453 ± 0.00646

Sequence	binding signal [E-score]
ATCGTTGG	0.205 ± 0.01
GAGGACAC	0.222 ± 0.0132
CATCGAAG	0.178 ± 0.0656
TAGGATGA	0.199 ± 0.0352
CAAATATC	0.21 ± 0.0519
CACGATCC	0.342 ± 0.0744
ATACCTAG	0.392 ± 0.0316
ATCCGGGA	0.295 ± 0.0471
AGGGCGAT	0.284 ± 0.0121
CCCGGAGA	0.169 ± 0.0421
ATCACCCC	0.302 ± 0.0208
GATACCGC	0.461 ± 0.0131
CATACCCC	0.258 ± 0.054
ATACGAAA	0.226 ± 0.0116
CCAATACC	0.324 ± 0.0157
GCGGATAC	0.43 ± 0.00572
GCTGATCA	0.198 ± 0.00374
GGATGGGA	0.195 ± 0.0444
TACCCCAA	0.174 ± 0.0539
GATCACCC	0.407 ± 0.0371
CTGGTGTA	0.313 ± 0.0189
ATCCCCCC	0.423 ± 0.0283
CAATATAC	0.197 ± 0.0146
ACGGATAG	0.344 ± 0.0201
AATCCGCA	0.204 ± 0.0414

Sequence	binding signal [E-score]
CGACACCG	0.427 ± 0.0217
AGCCATCG	0.173 ± 0.0382
AACGGGAT	0.243 ± 0.0163
ACGTCTCA	0.322 ± 0.0324
CGGGGGTA	0.301 ± 0.0117
CGATATTC	0.317 ± 0.0233
AGCGGATA	0.364 ± 0.0328
AACCGATA	0.41 ± 0.00758
AATCCGGA	0.276 ± 0.0325
ATCGGAAA	0.159 ± 0.00362
ATATGAGG	0.156 ± 0.0225
ATATCTGC	0.346 ± 0.0315
AAACCGAT	0.184 ± 0.013
GTGTGATA	0.411 ± 0.0318
ATCGCATC	0.3271 ± 0.00246
TCTCCAGA	0.165 ± 0.00783
ACATGAGA	0.183 ± 0.0219
CCTATCTA	0.178 ± 0.0299
ACACCCAG	0.278 ± 0.0263
AGAATACT	0.208 ± 0.057
ACACGGCT	0.2 ± 0.00761
CTATCGCC	0.179 ± 0.0265
TCAGATCA	0.243 ± 0.0928
TCGATCCA	0.152 ± 0.142
ATACCAGC	0.3035 ± 0.00134

Sequence	binding signal [E-score]
ATCATGCG	0.24 ± 0.02
GACTATAC	0.237 ± 0.00521
GCGGATGA	0.171 ± 0.0144
ATCATTAC	0.295 ± 0.0265
ATCGGCAT	0.205 ± 0.0425
GCTACCCC	0.158 ± 0.092
ATCAACGA	0.201 ± 0.0401
CCAATCCG	0.224 ± 0.0167
CCGGATCC	0.424 ± 0.034
ACACCATC	0.312 ± 0.0186
AAATCCCC	0.181 ± 0.0853
GATCAAGC	0.312 ± 0.00728
ACGGGATA	0.376 ± 0.00774
GTCGGATA	0.407 ± 0.00687
GGATCAGA	0.414 ± 0.0101
CTGTATCA	0.418 ± 0.0231
ATCTACTG	0.22 ± 0.0235
GAGGATAC	0.403 ± 0.0104
ATCATATG	0.281 ± 0.0284
ACCCGAGA	0.213 ± 0.00331
CCTTGTGA	0.164 ± 0.0725
AGACGATA	0.363 ± 0.0344
AATCGATA	0.335 ± 0.0577
GATAGCGA	0.251 ± 0.00148
ACACCTTC	0.219 ± 0.032

Sequence	binding signal [E-score]
ATCCCCGG	0.307 ± 0.0247
ACACCCAA	0.331 ± 0.0548
ATCTCTTG	0.224 ± 0.039
ATAGATGA	0.287 ± 0.0197
ATGATCCA	0.391 ± 0.0192
ATACGCTC	0.245 ± 0.0572
CCAGGAGA	0.158 ± 0.0169
GGTATTAC	0.385 ± 0.0216
CTATCAAC	0.29 ± 0.0532
CATTATAC	0.28 ± 0.0245
ATCGGTCG	0.225 ± 0.0271
GCGATCCA	0.345 ± 0.0824
GATAATCC	0.34 ± 0.0479
GCGGGATA	0.3486 ± 0.00158
AACTATCC	0.281 ± 0.0413
GAGGGATC	0.397 ± 0.00899
CGTATACG	0.317 ± 0.065
ACTAATCT	0.192 ± 0.0141
ATATCACA	0.432 ± 0.0476
GATCCCGC	0.375 ± 0.0422
CTATCTGA	0.231 ± 0.0348
ATCACTTC	0.3 ± 0.0422
GGATCTCA	0.298 ± 0.0172
AGAAGATA	0.201 ± 0.105
GATCGGTA	0.3365 ± 0.000728

Sequence	binding signal [E-score]
CGATATCG	0.439 ± 0.0105
GTATCACA	0.476 ± 0.00651
ACGTATAG	0.189 ± 0.0603
AAGCGATA	0.376 ± 0.0611
GCTGGATA	0.324 ± 0.0373
ACATACCG	0.162 ± 0.0512
AGTATCAA	0.444 ± 0.0435
GCTAATAC	0.244 ± 0.0389
AACATATC	0.378 ± 0.0821
CAATGACA	0.198 ± 0.0712
ATTGTATC	0.367 ± 0.0214
TATCAGAA	0.354 ± 0.0409
ACTATCTC	0.209 ± 0.0851
CCGGATGA	0.275 ± 0.0448
AGCGGATC	0.375 ± 0.0283
AGATAGCC	0.247 ± 0.0195
ACACCGGT	0.39 ± 0.0245
GTAGATCA	0.29 ± 0.0141
CGTAACAC	0.205 ± 0.0442
CGCTATAC	0.254 ± 0.0251
AAGATCGG	0.174 ± 0.064
ACTATCAG	0.217 ± 0.0215
TATCCAGA	0.3343 ± 0.00221
